Assay outcomes from PubChem.
AGP1 TOR yeast – modulators of AGP1-GFP expression in yeast TOR pathway, primary screen, cell-based, multiplex flow cytometry, S. cerevisiae, MLPCN library; GFP response vs DMSO, % at 10 µM; 3 h; GFP as percent of DMSO wells; 0.02% of 320,000 active;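 active = GFP response relative to DMSO above a set limit, near screen average plus 3 SD, cut at about 150% in these data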;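 also: median GFP channel fluorescence of the gated AGP1 strain per well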
LAP4-GFP MLPCN – modulators of LAP4-GFP expression in yeast, primary screen, S. cerevisiae, multiplex flow cytometry, MLPCN library; GFP response vs DMSO, % at 10 µM; 0.34% of 320,000 active; 3 h; median GFP as percent of DMSO wells; AID 2023, 2009;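 active = GFP response vs DMSO above a set limit, about the screen mean plus 3 SD, cut at about 150% in these data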
CIT2 TOR yeast – modulators of CIT2-GFP expression in yeast, primary screen, S. cerevisiae, GFP fusion, multiplex flow cytometry, MLPCN library; S. cerevisiae CIT2-GFP strain, 3 h; 100 means same as DMSO wells; GFP response vs DMSO, % at 10 µM; 0.065% of 320,000 active; AID 2029, 2009;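 active = GFP response relative to DMSO above a set limit, near the screen mean plus 3 SD, cut at about 150% in these data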;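 also: ratio of well median GFP fluorescence to mean of DMSO wells on the plate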
RPL19A-GFP yeast – RPL19A-GFP expression modulators in yeast, primary screen, cell-based, S. cerevisiae, multiplex flow cytometry, MLPCN; S. cerevisiae RPL19A-GFP strain, 3 h; hits give low values; AID 2025, 2009; 0.3% of 330,000 active; percent response vs DMSO, % at 10 µM;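 active = percent response vs DMSO below 50%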;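 also: median channel GFP fluorescence of the barcoded RPL19A-GFP strain; ratio of sample median GFP to plate DMSO average so 100% = DMSO; lower means less RPL19A-GFP as with rapamycin TOR inhibition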
MEP2-GFP yeast – modulators of MEP2-GFP levels in yeast, primary screen, S. cerevisiae, multiplex flow cytometry, MLPCN library. S. cerevisiae MEP2-GFP strain, 3 h; 100% = DMSO control level. GFP response vs DMSO, % at 10 µM. 0.51% of 330,000 active;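 active = GFP response versus DMSO above a set limit, roughly screen mean plus 3 SD, cut at about 180% in these data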;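 also: median GFP fluorescence of the barcode-gated MEP2-GFP cells per well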
LAP4 cherry2 – LAP4-GFP expression modulators in yeast, confirmation, cell-based, second cherry pick, flow cytometry. GFP response vs DMSO, % at 10 µM. 20% of 590 active. S. cerevisiae LAP4-GFP strain, 3 h. shares compounds with LAP4-GFP MLPCN;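 active = GFP signal as percent of the solvent control above about 150%, meaning raised reporter expression, limit read from the data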;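 also: ratio of well median GFP fluorescence to plate DMSO mean so 100% = DMSO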
MEP2-GFP pick2 – modulators of MEP2-GFP levels in yeast, confirmation, S. cerevisiae, flow cytometry GFP, second cherry picks. shares compounds with LAP4-GFP MLPCN. S. cerevisiae MEP2-GFP strain, 3 h. GFP response vs DMSO, % at 10 µM. 10% of 590 active;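 active = GFP signal above 150% of the solvent control wells, that is a rise of more than half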;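 also: median channel GFP fluorescence of all gated yeast cells per well; ratio of median GFP to plate DMSO average so 100% = DMSO level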
RPL19A-GFP pick2 – RPL19A-GFP modulators in TOR pathway yeast, confirmation, cell-based, S. cerevisiae, flow cytometry, second cherry pick. 3% of 590 active. GFP response vs DMSO, % at 10 µM. shares compounds with LAP4-GFP MLPCN. S. cerevisiae RPL19A-GFP strain, 3 h; hits give low values; 100% means same as DMSO wells. AID 2623, 2010;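 active = under 65% GFP response relative to DMSO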;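 also: median GFP channel fluorescence per well over the all cells gate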
CIT2 GFP CP2 – modulators of CIT2-GFP expression in yeast, confirmation, flow cytometry, second cherry pick, single plex; shares compounds with LAP4-GFP MLPCN; S. cerevisiae CIT2-GFP strain, 3 h; DMSO control wells read 100%; GFP response vs DMSO, % at 10 µM; 8% of 590 active;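 active = GFP response vs DMSO above about 150%, limit read from the data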;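 also: median green fluorescence per well over all gated yeast cells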
AGP1 GFP CP2 – AGP1-GFP expression modulators, hit retest, confirmation, cell-based, flow cytometry, S. cerevisiae, cherry pick set 2 | 590 tested, under 10 active | percent response vs DMSO, % at 10 µM | shares compounds with LAP4-GFP MLPCN | S. cerevisiae AGP1-GFP strain, 3 h;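 active = over 150 percent of DMSO response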;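 also: median GFP channel fluorescence over all cells without mother daughter split; sample median GFP divided by mean DMSO control so 100% equals DMSO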
s288c autofluor – compound autofluorescence in yeast s288c, dose response, artefact control for yeast TOR pathway GFP screen, s288c strain; shares compounds with LAP4-GFP MLPCN; S. cerevisiae s288c, 520 nm autofluorescence, flow cytometry, 3 h; hits give high values; zero means same as solvent-only cells; fluorescence change (kMESF span) at 33 µM; 610 tested, under 10 active; AID 2757, 2010;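 active = fluorescence span over the dose series, or activity score, above about 33, limit read from the data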
Yeast autofl DR – autofluorescence of compounds in yeast s288c, dose response, artefact control for yeast TOR pathway GFP screen, primary hits, KU SAR, s288c parental; shares compounds with LAP4-GFP MLPCN; S. cerevisiae s288c parental, compound autofluorescence, flow cytometry, 3 h; fluorescence change (span) at 33 µM; 110 tested, under 10 active;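 active = fluorescence change span, or the activity score built from it, above 25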
TORC1 bypass gr – wild-type yeast growth inhibition sparing TORC1 bypass cells, mechanism study for yeast TOR pathway GFP screen, BY4741 wild type, TORC1 bypass strain; 120 tested, under 10 active; S. cerevisiae BY4741 spot growth rating, 48-72 h; hits give low values; AID 504456, 2011; growth rating (0-3) at 30 µM; shares compounds with LAP4-GFP MLPCN;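 active = growth rating at most 1 for wild type yeast while the TORC1 bypass strain still grows fully, rated 3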
The depositor's hits bear a star. Compounds with a hit are over-represented: about 0.92% of the library has one in this group of screens.

For O=C(Nc1ccc2c(c1)OCO2)c1cnn2c(C(F)(F)F)cc(-c3ccco3)nc12 the results were AGP1 TOR yeast 100, LAP4-GFP MLPCN 102, CIT2 TOR yeast 109, RPL19A-GFP yeast 101 and MEP2-GFP yeast 102.
For O=C1c2ccccc2NC(c2ccccc2O)N1O (stereo unspecified) the results were AGP1 TOR yeast 91, LAP4-GFP MLPCN 93, CIT2 TOR yeast 95, RPL19A-GFP yeast 102 and MEP2-GFP yeast 100.
`N=C1SCC(=O)N1c1ccccc1Cl` gave AGP1 TOR yeast 94, LAP4-GFP MLPCN 91, CIT2 TOR yeast 98, RPL19A-GFP yeast 105 and MEP2-GFP yeast 105.
Cc1ccc(NC(=O)COC(=O)c2cc(=O)c3ccccc3o2)cc1F was read as AGP1 TOR yeast 91, LAP4-GFP MLPCN 98, CIT2 TOR yeast 96, RPL19A-GFP yeast 95 and MEP2-GFP yeast 96.
`COc1ccc(/C=C/C(=O)c2c(O)cc(C)oc2=O)c(OC)c1` gave AGP1 TOR yeast 103, LAP4-GFP MLPCN 104, CIT2 TOR yeast 109, RPL19A-GFP yeast 98 and MEP2-GFP yeast 105.
`COc1cccc(/C=C/C(=O)c2c(O)cc(C)oc2=O)c1O` gave AGP1 TOR yeast 86, LAP4-GFP MLPCN 243*, CIT2 TOR yeast 68, RPL19A-GFP yeast 90, MEP2-GFP yeast 82 and s288c autofluor 0.1.
CCN(Cc1ccncc1)C(=O)c1ccc(C)c(S(=O)(=O)N2CCCCC2)c1 was read as AGP1 TOR yeast 92, LAP4-GFP MLPCN 90, CIT2 TOR yeast 84, RPL19A-GFP yeast 93 and MEP2-GFP yeast 91.
Screening O=C(Cc1ccc(Cl)cc1)NNC(=S)NC(=O)c1cccs1 returned AGP1 TOR yeast 113, LAP4-GFP MLPCN 199*, CIT2 TOR yeast 108, RPL19A-GFP yeast 109, MEP2-GFP yeast 104 and s288c autofluor 1.1.
For Nc1nc(NC2CCCCC2)nc(Nc2cccc(F)c2)c1[N+](=O)[O-] the results were Yeast autofl DR 0.11 and TORC1 bypass gr 3.
`CCN(C(=O)CN1CCN(c2cccc(Cl)c2)CC1)c1c(N)n(Cc2ccccc2)c(=O)[nH]c1=O` gave AGP1 TOR yeast 75, LAP4-GFP MLPCN 96, CIT2 TOR yeast 97, RPL19A-GFP yeast 63, MEP2-GFP yeast 133, LAP4 cherry2 101, MEP2-GFP pick2 100, RPL19A-GFP pick2 100, CIT2 GFP CP2 97 and AGP1 GFP CP2 101.
`COC(=O)Cc1csc(NC(=O)CSc2nncn2C)n1` gave AGP1 TOR yeast 109, LAP4-GFP MLPCN 169*, CIT2 TOR yeast 82, RPL19A-GFP yeast 88, MEP2-GFP yeast 106, LAP4 cherry2 131, MEP2-GFP pick2 100, RPL19A-GFP pick2 100, CIT2 GFP CP2 110 and AGP1 GFP CP2 99.
For O=C(NCc1ccc2c(c1)OCO2)c1nc(S(=O)(=O)Cc2ccccc2)ncc1Cl the results were AGP1 TOR yeast 118, LAP4-GFP MLPCN 175*, CIT2 TOR yeast 108, RPL19A-GFP yeast 92, MEP2-GFP yeast 102 and s288c autofluor -0.21.
For Cc1cc(OCC(=O)NC2CC(C)(C)NC(C)(C)C2)c2c(C)c(C)c(=O)oc2c1 the results were AGP1 TOR yeast 103, LAP4-GFP MLPCN 99, CIT2 TOR yeast 97, RPL19A-GFP yeast 97 and MEP2-GFP yeast 103.
O=C1C=C(c2ccc(C(=O)O)cc2)C[C@@H](c2ccc(F)cc2)C1 was read as AGP1 TOR yeast 85, LAP4-GFP MLPCN 116, CIT2 TOR yeast 83, RPL19A-GFP yeast 98 and MEP2-GFP yeast 93.
Screening O=C1c2sc3nc4ccccc4n3c2C(=O)N1c1ccccc1Cl returned AGP1 TOR yeast 81, LAP4-GFP MLPCN 192*, CIT2 TOR yeast 84, RPL19A-GFP yeast 66, MEP2-GFP yeast 99, LAP4 cherry2 138, MEP2-GFP pick2 158*, RPL19A-GFP pick2 75, CIT2 GFP CP2 104, AGP1 GFP CP2 81 and s288c autofluor 1.9.
Screening COc1ccc(Cc2nc3ccc(C(=O)N(C)C(C)c4ccon4)cc3o2)cc1 (stereo unspecified) returned AGP1 TOR yeast 106, LAP4-GFP MLPCN 190*, CIT2 TOR yeast 98, RPL19A-GFP yeast 101, MEP2-GFP yeast 82, LAP4 cherry2 100, MEP2-GFP pick2 101, RPL19A-GFP pick2 98, CIT2 GFP CP2 96 and AGP1 GFP CP2 100.
Screening Cc1ccc(/C=C/C(=O)c2ccccc(=O)c2O)c(C)c1 returned AGP1 TOR yeast 20, LAP4-GFP MLPCN 106, CIT2 TOR yeast 103, RPL19A-GFP yeast 64, MEP2-GFP yeast 181* and s288c autofluor 0.91.
